Data published in PubChem BioAssay (Tox21).
Results filed as inconclusive are left out. Calls of active or inactive are those of the source. Unless noted, calls come from the whole dose curve; as a rule, active = well fitted curve in the direction sought with a large enough effect in the repeat runs; inconclusive = weak or mixed curves; inactive = no such curve, though single readings can be large; an effect the other way counts as inactive or inconclusive.

Tests used:
[1] = qHTS assay to identify small molecule agonists of the peroxisome proliferator-activated receptor delta (PPARd) signaling pathway - cell viability counter screen (AID 743211); note: nearly all actives have a fitted effect of over 55% in size
Procedure, shortened: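 Viability was measured as CellTiter-Glo luminescence (30 min, room temperature) in the same wells as the beta-lactamase readout. GeneBLAzer PPARd UAS-bla HEK293H cells received compound after 5 h plating and were incubated 17 h at 37 C.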

[2] = qHTS assay to identify small molecule antagonists of the peroxisome proliferator-activated receptor delta (PPARd) signaling pathway - cell viability counter screen (AID 743213); note: nearly all actives have a fitted effect of over 50% in size
Procedure, shortened: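 CellTiter-Glo was added to PPARd-bla HEK293H wells following 17 h compound treatment in the presence of 300 nM L165041. Luminescence was recorded after 30 min at room temperature.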

[3] = qHTS assay to identify small molecule agonists of the farnesoid-X-receptor (FXR) signaling pathway - cell viability counter screen (AID 743218); note: nearly all actives have a fitted effect of over 45% in size
Procedure, shortened: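 HEK 293T FXR-bla cells; 5 h pre-incubation, 16 h compound exposure at 37 C; LiveBLAzer substrate 2 h RT, then CellTiter-Glo 30 min RT, luminescence.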

[4] = qHTS assay to identify small molecule antagonists of the farnesoid-X-receptor (FXR) signaling pathway - cell viability counter screen (AID 743221; active = well fitted cell-killing curve with a large enough effect in the repeat runs, not every such curve was filed as active; note: nearly all actives have a fitted effect of over 50% in size)
Procedure, shortened: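 Cytotoxicity counter screen run in the FXR-bla reporter wells: HEK 293T cells exposed to compound with 50 uM (final) chenodeoxycholic acid for 16 h, 37 C, then viability measured by CellTiter-Glo luminescence after 30 min, room temperature.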

[5] = biological target: Vitamin D3 receptor (Homo sapiens) (UniProt P11473); assay: qHTS assay to identify small molecule agonists of the vitamin D receptor (VDR) signaling pathway (AID 743222; calls by dose curve)
Vitamin D3 receptor (Homo sapiens), sequence (P11473 whole entry, looked up): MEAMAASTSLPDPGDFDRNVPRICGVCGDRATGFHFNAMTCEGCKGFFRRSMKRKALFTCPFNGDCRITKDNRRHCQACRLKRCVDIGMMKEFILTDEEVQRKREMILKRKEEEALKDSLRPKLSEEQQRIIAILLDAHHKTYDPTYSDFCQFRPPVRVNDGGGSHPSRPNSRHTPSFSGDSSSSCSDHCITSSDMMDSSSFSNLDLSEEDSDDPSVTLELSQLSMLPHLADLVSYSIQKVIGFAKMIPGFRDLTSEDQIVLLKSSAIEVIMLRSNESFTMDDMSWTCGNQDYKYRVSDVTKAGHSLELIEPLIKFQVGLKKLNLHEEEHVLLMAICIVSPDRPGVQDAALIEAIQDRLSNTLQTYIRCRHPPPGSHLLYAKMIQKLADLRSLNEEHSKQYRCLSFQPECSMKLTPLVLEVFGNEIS
Procedure, shortened: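 VDR-bla cells, 2,000/well; 4 h preincubation 37C; cpd (DMSO) 16 h; LiveBLAzer B/G substrate 2 h RT; fluorescence intensity read.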

[6] = biological target: Vitamin D3 receptor (Homo sapiens) (UniProt P11473); assay: qHTS assay to identify small molecule antagonists of the vitamin D receptor (VDR) signaling pathway (AID 743223; active = well fitted inhibition curve with a large enough effect in the signal ratio in the repeat runs, not every such curve was filed as active; the % refers to the signal ratio)
Procedure, shortened: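 Antagonist mode: compound added to VDR-bla cells alongside agonist 1alpha,25-dihydroxyvitamin D3 (3 nM final), incubation 16 h at 37C. Read-out is LiveBLAzer FRET fluorescence, 2 h at room temperature.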

[7] = biological target: Peroxisome proliferator-activated receptor delta (Homo sapiens) (UniProt Q03181); assay: qHTS assay to identify small molecule agonists of the peroxisome proliferator-activated receptor delta (PPARd) signaling pathway (AID 743212; calls by dose curve)
Peroxisome proliferator-activated receptor delta (Homo sapiens), sequence (Q03181 whole entry, looked up): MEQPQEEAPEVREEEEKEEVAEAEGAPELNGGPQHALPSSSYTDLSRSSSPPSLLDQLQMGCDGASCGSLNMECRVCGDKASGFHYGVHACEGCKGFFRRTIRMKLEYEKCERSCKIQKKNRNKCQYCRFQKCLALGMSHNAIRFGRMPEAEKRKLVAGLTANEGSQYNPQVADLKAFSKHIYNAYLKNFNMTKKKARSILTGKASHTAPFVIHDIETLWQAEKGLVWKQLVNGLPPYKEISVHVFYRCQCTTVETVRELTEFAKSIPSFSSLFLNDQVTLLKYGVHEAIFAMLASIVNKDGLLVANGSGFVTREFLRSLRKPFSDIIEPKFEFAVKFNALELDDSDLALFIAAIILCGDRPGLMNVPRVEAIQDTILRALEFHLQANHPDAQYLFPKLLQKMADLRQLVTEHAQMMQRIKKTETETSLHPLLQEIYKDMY
Procedure, shortened: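 A PPARd-bla HEK293H line with beta-lactamase under an Upstream Activator Sequence is treated with compounds at 37 C. Substrate loading for 2 h at room temperature precedes the fluorescence measurement.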

[8] = biological target: Peroxisome proliferator-activated receptor delta (Homo sapiens) (UniProt Q03181); assay: qHTS assay to identify small molecule antagonists of the peroxisome proliferator-activated receptor delta (PPARd) signaling pathway (AID 743215; active = well fitted inhibition curve with a large enough effect in the signal ratio in the repeat runs, not every such curve was filed as active; the % refers to the signal ratio;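 note: cells stimulated with agonist L165041 at 300 nM final during compound exposure; series mostly up to about 62 µM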)
Procedure, shortened: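 Read-out is beta-lactamase FRET fluorescence, measured 2 h after substrate addition at room temperature. Beforehand, UAS-bla HEK293H cells carrying the PPARd reporter were exposed to compounds with L165041 at 300 nM final for 17 h at 37 C.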

[9] = biological target: Bile acid receptor (Homo sapiens) (UniProt Q96RI1); assay: qHTS assay to identify small molecule antagonists of the farnesoid-X-receptor (FXR) signaling pathway (AID 743217; active = well fitted inhibition curve with a large enough effect in the signal ratio in the repeat runs, not every such curve was filed as active; the % refers to the signal ratio)
Bile acid receptor (Homo sapiens), sequence (Q96RI1 whole entry, looked up): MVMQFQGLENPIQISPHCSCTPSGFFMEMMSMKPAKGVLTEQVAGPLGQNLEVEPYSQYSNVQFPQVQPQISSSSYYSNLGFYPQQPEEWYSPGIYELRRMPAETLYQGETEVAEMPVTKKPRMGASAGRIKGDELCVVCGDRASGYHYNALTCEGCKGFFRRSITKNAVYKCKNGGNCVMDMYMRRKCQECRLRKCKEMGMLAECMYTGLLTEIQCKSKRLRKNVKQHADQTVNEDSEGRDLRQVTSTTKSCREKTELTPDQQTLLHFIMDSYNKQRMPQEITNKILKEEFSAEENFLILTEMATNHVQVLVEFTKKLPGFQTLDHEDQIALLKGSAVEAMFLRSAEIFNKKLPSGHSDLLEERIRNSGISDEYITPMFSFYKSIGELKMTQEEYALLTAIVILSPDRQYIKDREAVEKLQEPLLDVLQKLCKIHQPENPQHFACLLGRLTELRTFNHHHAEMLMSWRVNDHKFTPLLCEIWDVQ
Procedure, shortened: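 HEK 293T FXR-UAS-bla, 5000 cells/well; compound + CDCA 50 uM final; 16 h, 37 °C; B/G FRET substrate 2 h RT; fluorescence.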

[10] = biological target: Bile acid receptor (Homo sapiens) (UniProt Q96RI1); assay: qHTS assay to identify small molecule agonists of the farnesoid-X-receptor (FXR) signaling pathway (AID 743220; active = well fitted activation curve with a large enough effect in the signal ratio in the repeat runs, not every such curve was filed as active; the % refers to the signal ratio)
Procedure, shortened: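 Beta-lactamase reporter under UAS control in GeneBLAzer FXR HEK 293T cells (5000/well) measured with LiveBLAzer FRET substrate after 2 h at room temperature. Compound exposure lasted 16 h at 37C.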

Measured: outcome

C=C(C)C1CC=C(C)C(=O)C1 (stereo not given)
inactive: [1] | [2] | [3] | [4] | [5] | [6]

C=C(C)[C@@H]1CC=C(C)C(=O)C1
inactive: [1] | [3] | [4] | [5] | [6]

CCCCC1CCC(O)CC1 (stereo not given)
not listed: [1] | [3] | [10]
inactive: all other assays above

CCC(=O)CC
not listed: [1] | [6] | [10]
inactive: all other assays above

CCCCOCCOC(=O)COc1ccc(Cl)cc1Cl
inactive: [1] | [2] | [3] | [4] | [5]

COP(=O)(O)OP(=O)(O)OC
inactive: [1] | [2] | [3] | [4] | [5] | [6]

C=C(C)c1cccc(C(C)(C)N=C=O)c1
inactive: [1] | [2] | [3] | [4] | [5] | [6]

CCCCOC(=O)C(C)O (stereo not given)
not listed: [1] | [10]
inactive: all other assays above

CO[C@@]1(NC(=O)Cc2cccs2)C(=O)N2C(C(=O)O)=C(COC(N)=O)CS[C@@H]21
inactive: [1] | [2] | [4]

CCCC(CC)c1ccccc1 (stereo not given)
inactive: [1] | [2] | [3] | [4] | [5] | [6]

C=C(C)[C@@H]1CC=C(C)CC1
inactive: [1] | [2] | [4]

C/C(=C1\CCOC(=O)S1)N(C=O)Cc1cnc(C)nc1N
not listed: [1] | [3] | [10]
inactive: all other assays above

O=C(O)CNC(=O)CNC(=O)CNC(=O)CSC(=O)c1ccccc1
inactive: [1] | [2] | [3] | [4] | [5] | [6]

CN(C)CCN(C)CCO
inactive: [1] | [9] | [3] | [4] | [5] | [6]

COC(=O)CCCCC(CCSS/C(CCO)=C(\C)N(C=O)Cc1cnc(C)nc1N)SC(C)=O (stereo not given)
not listed: [1] | [5] | [6]
inactive: all other assays above

COS(=O)(=O)O
inactive: [1] | [2] | [4] | [5] | [6]

Cc1ccc(C)c([N+](=O)[O-])c1
not listed: [1] | [9] | [10]
inactive: all other assays above

C=CCN1C[C@H](C(=O)N(CCCN(C)C)C(=O)NCC)C[C@@H]2c3cccc4[nH]cc(c34)C[C@H]21
inactive: [7] | [8] | [4] | [5] | [6]

CC(=O)O[C@@H]1CC2CCC1(C)C2(C)C (stereo not given in full)
inactive: [2] | [9] | [3] | [4] | [5] | [6]

CC(C)(C)NC[C@H](O)COc1cccc2c1CCCC2=O
inactive: [3] | [4] | [5] | [6]

C=Cc1ccc(C(C)(C)C)cc1
inactive: [7] | [2] | [9] | [3] | [10] | [4]

C/C(CC(C)C)=N\O
not listed: [1] | [9] | [10]
inactive: all other assays above

N#CCC(=O)NN
inactive: [7] | [2] | [8] | [3] | [4] | [5]

Cc1ccccc1C(N)=O
inactive: [7] | [8] | [9] | [3] | [10] | [4]

C[Si]1(C)O[Si](C)(C)O[Si](C)(C)O[Si](C)(C)O[Si](C)(C)O1
inactive: [7] | [2] | [8] | [3] | [4] | [5]

CC(C)C1OCCN1CCOC(=O)NCCCCCCNC(=O)OCCN1CCOC1C(C)C (stereo not given)
inactive: [7] | [8] | [3] | [4]

CC(C)C[C@@H]1[C@H](c2ccccc2)OC(=O)N1CCCN1CCCCCC1
inactive: [7] | [2] | [8] | [4]

CCO[Si](CC)(OCC)OCC
inactive: [7] | [8] | [4] | [5]

COc1nc(N)nc2nc[nH]c12
inactive: [7] | [2] | [8] | [4]

C/C=C(\C)C(C)=O
inactive: [7] | [2] | [8] | [4]

CCCC(=O)OC/C=C(\C)CCC=C(C)C
not listed: [1] | [8]
inactive: all other assays above

CC(C)CO
inactive: [3] | [4] | [5]

Cc1ccc2c(c1)C(=O)c1ccccc1C2=O
not listed: [1] | [9] | [10]
inactive: all other assays above

CCC(=O)c1c(O)cc(O)cc1O
inactive: [2] | [9] | [10] | [4]

CCCc1ccc(O)cc1
not listed: [1] | [2] | [10]
inactive: all other assays above

[O]=[Mo](=[O])=[O]
inactive: [7] | [2] | [3] | [4] | [5] | [6]

CC(=O)OC(C)=O
inactive: [2] | [4] | [5] | [6]

CC(C)NCC(O)c1ccc2ccccc2c1 (stereo not given)
not listed: [1] | [9] | [10]
inactive: all other assays above

CCC(=O)Oc1ccc2c(c1)CC[C@@H]1[C@@H]2CC[C@@]2(C)[C@H]1C[C@@H](OC(=O)CC)[C@@H]2OC(=O)CC
inactive: [2] | [9] | [3] | [4] | [5] | [6]

O=C(Cl)c1ccccc1[N+](=O)[O-]
inactive: [2] | [4]

CCC/C=C(\C=O)CC
inactive: [7] | [2] | [3] | [4] | [5]

O/N=C/C=N/O
inactive: [7] | [2] | [8] | [4] | [5] | [6]

COC(=O)CCCCC(=O)O
inactive: [7] | [2] | [8] | [4]

COc1c2occc2c(OC)c2c(=O)cc(C)oc12
inactive: [9] | [10] | [4] | [5] | [6]

O=C1CCCCO1
not listed: [1] | [9] | [10]
inactive: all other assays above

O=C1OCCO1
inactive: [7] | [8] | [9] | [10] | [4] | [5]

COC(=O)c1cc(Cl)cc(Cl)c1
not listed: [1] | [9] | [10]
inactive: all other assays above

N#Cc1cscn1
inactive: [2] | [9] | [3] | [4]

CC(S)C(C)S (stereo not given)
inactive: [7] | [9] | [3] | [4] | [5]

CC1(C)[C@H]2CC[C@](C)(C2)[C@H]1O
not listed: [1] | [2] | [10]
inactive: all other assays above

CC1CC(=O)CC(C)(C)C1 (stereo not given)
inactive: [7] | [2] | [3] | [4] | [5] | [6]

CC(=O)CCc1ccc(OC(C)=O)cc1
not listed: [1] | [2] | [10]
inactive: all other assays above

CC(C)OC(=O)OCOP(=O)(CO[C@H](C)Cn1cnc2c(N)ncnc21)OCOC(=O)OC(C)C
inactive: [7] | [2] | [8] | [4] | [5] | [6]
